In PubChem BioAssay AID463173 (ICCB-Longwood Screening Facility, Harvard Medical School, 2010) one finds survival data, which are given here for 96 compounds.

Structures are written as SMILES. The whole screen tested about 52,000 compounds, of which about 1,700 (3.3%) were called active. What follows is part of a selection rich in actives, with near analogues and random picks from the rest. A number with no mark means an inactive call. No stated cut-off is given here; in the data, active means survival mostly below about 52% (no sharp cut-off); inactive means mostly above about 56%.

This assay concerns Wild type. Nature of the assay: S. aureus survival, RN4220 and DeltatarO strains – OD600, teichoic acid synthesis inhibitors, primary screen (AID 463173). As to conditions: S. aureus RN4220 wild type/DeltatarO growth, OD600, 18 h, active compounds read low, screened at 18.75 µg/mL (by protocol).
As for `COc1ccc2c(c1)-c1nc(NC(=O)c3cccc(Br)c3)sc1CC2`, the survival is 54%.
For `Clc1ccccc1CN1CCN(Cc2ccco2)CC1`, the survival was 101%.
The same measure for `COC(=O)c1ccc2c(c1)N(CC(=O)Nc1cccc(C(F)(F)F)c1)C(=O)c1ccccc1S2`: 77%.
As to `CCN1CCN(C(c2ccccc2)c2c(O)cc(C)n(CCOC)c2=O)CC1` (stereo unspecified), the survival was 91%.
With `O=C(CSc1nc2c([nH]c3ccccc32)c(=O)n1-c1ccccc1)c1ccccc1` the figure was 73%; with `CCc1ccccc1N(C)C(=O)c1cc2c(s1)-c1c(C)cccc1OC2`, 69%; with `CS(=O)(=O)CC[C@@H](C(=O)NCCc1ccccc1)N1Cc2ccccc2C1=O`, 90%.
With `CC(=O)OC(COc1ccccc1)Cn1cnc2cc(C)c(C)cc21` (stereo unspecified) the figure was 125%; with `O=S(=O)(Nc1nc2n(n1)C(c1ccc(F)cc1)C=C(c1ccccc1)N2)c1ccccc1` (stereo unspecified), 74%; with `CC1=C(C(=O)NCc2cccc(F)c2)C2(CCCCC2)OC1=O`, 10% (active).
Turning to `Cc1cccc(-c2nc(Cn3c(SCc4cccc(C(F)(F)F)c4)nc4ccncc43)c(C)o2)c1`, the survival was 81%.
On to `CC(=O)N1c2ccc(S(=O)(=O)NCC3CCC(C(=O)Nc4cccc(C)c4)CC3)cc2CC1C` (stereo unspecified), for which the survival is 91%.
The same measure for `Cc1cccc(OCC(=O)OCc2cc(=O)n3nc(C4CCCCC4)sc3n2)c1`: 100%; for `O=C(Cn1c(-c2cccs2)cc2ccccc21)NCCCN1CCN(c2ccc(F)cc2)CC1`: 136%; for `COc1ccc(N2CC(C(=O)NC3=NCCS3)CC2=O)cc1` (stereo unspecified): 102%.
For `CCOc1ccc(-c2c(C)nn3c(-c4ccccc4)c(C(=O)NCCOC)cnc23)cc1OCC`, the survival was -6% (active).
Regarding `O=C(Cn1c(=O)c2ccccc2n(CC(=O)Nc2ccccc2F)c1=O)NCCc1ccccc1`, the survival is 89%.
The same measure for `CCOc1ccc(OCC)c(NC(=O)c2cc(CN3CCOCC3)on2)c1`: 72%; for `COC(=O)c1c(NC(=O)COc2ccc(C(C)C)cc2)sc2c1CCCC2`: 51%; for `CCCn1c2ccccc2c2cnn(CC(=O)NCC3CCN(Cc4ccc(C)cc4)CC3)c(=O)c21`: -1% (active).
With `CC(C)(C)CC(=O)NCC(c1ccc2c(c1)OCO2)N1CCOCC1` (stereo unspecified) the figure was 73%; with `Cc1cccc(C(CC(=O)NCC2(c3ccccc3)CCCC2)c2ccccc2)c1O` (stereo unspecified), 2% (active); with `COC(=O)c1c(NC(=O)COc2ccc(Cl)cc2C)sc2c1CCCCC2`, 83%.
The same measure for `CCc1ccc(NC(=O)Cn2c(=O)ccc3cc(S(=O)(=O)N4CCCC4)ccc32)cc1`: 148%; for `COc1ccc(OC)c(NC(=O)CSC2=Nc3ccccc3C3=NC(CCC(=O)NCCc4ccccc4)C(=O)N23)c1` (stereo unspecified): 73%; for `COc1ccccc1CNC(=O)CCNS(=O)(=O)c1ccc2c(c1)oc(=O)n2C`: 83%.
Regarding `COc1cccc(NS(=O)(=O)c2ccc3c(c2)N(C)C(=O)CC(=O)N3C)c1`, the survival was 78%.
For the compound `NC(=O)CC(c1ccccc1)c1ccc2c(c1)OCO2` (stereo unspecified), the survival was 117%.
The same measure for `Cc1ccc(CNC(=O)CSc2nc3ccccc3nc2Cc2ccc(C)cc2)cc1`: 78%; for `Cc1ccc(C)n1-c1nnc(N2CCCC(C(=O)NCc3cccc(F)c3)C2)s1` (stereo unspecified): 81%.
The same measure for `COc1ccc(Br)cc1CNC(=O)c1nn(-c2ccc(C)cc2)c(=O)c2c1c1ccccc1n2C`: 126%; for `Cc1nnc(NC(=O)CSc2nccn2Cc2ccc(F)cc2)s1`: -2% (active); for `COc1cccc(CNC(=O)CCS(=O)(=O)c2ccc3c(c2)CC(C)N3C(=O)C2CC2)c1` (stereo unspecified): -3% (active).
With `CCOC(=O)CSc1nc2sc3c(c2c(=O)n1-c1ccccc1)CCC(C(C)(C)C)C3` (stereo unspecified) the figure was 70%.
Consider `CCCCNC(=O)c1cccc(-n2c(C)nc3cccnc32)c1`, for which the survival is 73%.
With `CCCc1nc(C(C#N)c2ccc(F)cc2)c2nnn(Cc3ccccc3)c2n1` (stereo unspecified) the figure was 109%; with `Cc1c(Cl)cccc1-c1ccc(/C=C(\C#N)c2nc3ccccc3[nH]2)o1`, 8% (active).
With `CC(CNC(=O)c1cc2cc(S(=O)(=O)N3CCCCC3)ccc2n1C)c1ccccc1` (stereo unspecified) the figure was 55%; with `Cc1ccc(Nc2nc3nonc3nc2Nc2cccc(C(F)(F)F)c2)cc1Cl`, 0% (active); with `COc1ccc2c(c1)c1c(c(=O)n(CCc3ccccc3)c(=O)n1Cc1ccccc1)n2C`, 57%.
For the compound `C#CCNC(=O)NC1CCCN(S(=O)(=O)c2ccc(C)cc2)C1` (stereo unspecified), the survival is 112%.
With `CC(=O)c1ccc(S(=O)(=O)Nc2ccc(-c3ccc(N4CCCCCC4)nn3)cc2)cc1`, the survival was 83%.
The same measure for `Cc1ccc2cccc(NC(=O)c3cccc4ccccc34)c2n1`: -10% (active).
The same measure for `CC(C)(C)C1CCc2c(sc(NC(=O)c3ccco3)c2C(=O)Nc2ccccc2Cl)C1` (stereo unspecified): 108%; for `CC(C)(C)C1CCc2c(sc(NC(=O)c3ccccc3F)c2C(=O)NCc2ccco2)C1` (stereo unspecified): 70%; for `Cc1cc(Cl)ccc1NC(=O)CN1C(=O)CSc2ccc(S(=O)(=O)N(C)C)cc21`: 68%.
With `COc1ccc(C)cc1NC(=O)c1nnn(CC(=O)Nc2c(C)cccc2C)c1N` the figure was 74%.
As for `Cc1cc2nsnc2c(S(=O)(=O)NCC(=O)O)c1C`, the survival is 99%.
With `Cc1cc(C)n(-c2nc3ccccc3nc2Nc2cccc(C(F)(F)F)c2)n1` the figure was 86%; with `Clc1ccccc1Nc1ncnc2c1nc1n2CCCCC1`, 0% (active).
With `Cc1cc(C)cc(NC(=O)Cn2nnc(C(=O)NCCc3ccccc3)c2N)c1` the figure was 93%; with `COc1ccccc1C(=O)Nc1sc(Nc2ccccc2)nc1C(N)=O`, 146%.
Turning to `COc1ccc(CCNC(=O)C2COc3ccccc3C2)cc1OC` (stereo unspecified), the survival was 59%.
With `CCOC(=O)C1CCN(S(=O)(=O)c2ccc3c(c2)NC(=O)C(C)C(=O)N3)CC1` (stereo unspecified), the survival was 114%.
With `CCN1C(=O)c2ccccc2S(=O)(=O)c2ccc(C(=O)NCc3ccc(OC)cc3)cc21` the figure was 97%; with `Cc1ccc(CNC(=O)C2CCN(S(=O)(=O)c3cn(C)cn3)CC2)cc1`, 82%.
The same measure for `CCOc1c(Cl)cc(CNc2ccc3[nH]c(=O)[nH]c3c2)cc1OC`: 88%; for `Fc1ccc(-c2ccc(NCc3ccccc3)nn2)cc1`: 119%.
The same measure for `Cc1ccc(S(=O)(=O)N2CCCc3cc(NC(=O)c4ccc(C(F)(F)F)cc4)ccc32)cc1`: 110%.
For the compound `CC1=C(c2ccc(C)cc2)S(=O)(=O)N(Cc2ccc(C(=O)Nc3ccccc3C)cc2)C1=O`, the survival was 78%.
For `CSc1ncc(C(=O)NCc2ccccc2)c(-c2ccccc2)n1`, the survival is 10% (active).
For `Cc1ccc(CCNC(=O)CCSCc2ccccc2F)cc1`, the survival was -6% (active).
With `Cc1ccc(CN2C(=O)C(O)(CC(=O)c3ccc(C)cc3)c3ccccc32)cc1` (stereo unspecified) the figure was 66%; with `CNC(=O)c1c(NC(=O)c2ccc(S(=O)(=O)N3CCCCC3)cc2)sc2c1CCC2`, -2% (active); with `O=C(O)c1ccc(Cn2cnc3cccnc32)cc1`, 55%.
With `COc1ccc2cc(CNc3ccc(C)cc3)c(=O)n(CC(=O)Nc3ccc(C)cc3Cl)c2c1` the figure was 74%.
With `CC(C)c1ccc(-c2nnn(CC(N)=O)n2)cc1` the figure was 115%; with `CCOCCc1nnc(NC(=O)C(=O)c2cc(C)n(-c3ccc(C)cc3C)c2C)s1`, 85%.
As for `COc1ccc(-c2nc3ccccc3o2)cc1NC(=O)c1ccc(-c2ccc(C)c(Cl)c2)o1`, the survival was 73%.
The same measure for `O=C(CSc1nc2ncccc2o1)Nc1cccc(C(F)(F)F)c1`: -3% (active); for `Cc1cccn2c(=O)c(C(=O)NCCc3ccccc3)cnc12`: 49%.
The same measure for `CC1(C)OC(c2ccccc2)CC1=O` (stereo unspecified): 98%.
With `Cc1ccc(S(=O)(=O)Nc2nc3n(n2)C(c2ccc(Cl)cc2)C=C(c2ccccc2)N3)cc1` (stereo unspecified) the figure was -4% (active).
With `COCCN(Cc1cc2ccc(C)c(C)c2nc1Cl)C(=O)N1CCOCC1`, the survival was 104%.
Consider `Cc1nc(C)c(-c2csc(NCc3ccccc3)n2)s1`, for which the survival was 123%.
The same measure for `Cc1ccc(CCNC(=O)c2c(C)oc3nc(C)nc(N4CCOCC4)c23)cc1`: 124%; for `CN(Cc1ccco1)C(=O)c1ccc2c(c1)N(Cc1ccccc1F)C(=O)c1ccccc1S2`: 115%.
The same measure for `Cc1cccc(C(=O)Nc2sc3c(c2C(=O)N2CCCCC2)CCC(C)C3)c1` (stereo unspecified): -1% (active); for `Cc1cccc(N2CCN(c3ccc4cc(S(=O)(=O)N5CCC(C)CC5)ccc4n3)CC2C)c1` (stereo unspecified): 129%.
The same measure for `CCc1ccccc1N(CC)C(=O)c1cc2c(s1)-c1ccccc1OC2`: 9% (active); for `COc1ccc(NC(=O)c2cc3c(=O)n(Cc4ccco4)ccc3nc2C)c(OC)c1`: 88%; for `CSc1ccc(/C=C(\C#N)C(=O)NC2CCCCC2)cc1`: 95%.
In the case of `CCn1cc2nc(SCc3cccc(C(F)(F)F)c3)n(Cc3ccc(Cl)cc3)c(=O)c2n1`, the survival was 146%.
The same measure for `Cc1ccc2c(CNCCc3ccccc3)c(C(=O)O)n(Cc3ccccc3C)c2c1`: 1% (active).
As for `Cc1ccc(Cl)cc1N1CCN(CCNC(=O)Nc2ccc(Cl)cc2)CC1`, the survival was -6% (active).
The same measure for `COc1ccc(NC(=O)CSc2nnc(N)s2)cc1`: 73%; for `COc1ccccc1NC(=O)N1c2ccccc2Sc2ccccc21`: -1% (active).
The same measure for `CN(C(=O)C1=CC(c2ccc3c(c2)OCO3)=NS(=O)(=O)N1C)c1ccccc1`: 89%; for `Cc1ccc(CNC(=O)CSc2c3c(nc4ccc(Cl)cc24)CCCC3)cc1`: 80%.
The same measure for `Cc1c(-c2nnc(SCC(=O)Nc3ccc(Br)cc3)o2)nnn1-c1ccc(F)cc1`: 80%.
For `COc1ccc2nc(N(Cc3cccnc3)C(=O)c3ccco3)sc2c1`, the survival was 70%.
As to `Cc1ccc(CNC(=O)C2CCN(Cc3nc(-c4cccc(Br)c4)oc3C)CC2)cc1`, the survival was 75%.
For the compound `COc1cc(C2c3c(oc4ccc(C)cc4c3=O)C(=O)N2Cc2ccc(F)cc2)ccc1O` (stereo unspecified), the survival was 83%.
With `CC1=C(C(=O)OC2CCCC2)C(c2cccc(Cl)c2Cl)CC(=O)N1` (stereo unspecified), the survival was 90%.
With `CCn1c2ccccc2c2cc(NC(=O)COc3ccc(C)cc3C)ccc21` the figure was 8% (active); with `CCOc1ccc(NC(=O)c2cnn(-c3ccc(C)c(C)c3)c2C2CCN(C(=O)OC(C)(C)C)CC2)cc1`, 89%.
